Compound activity deposited in PubChem by National Center for Advancing Translational Sciences (NCATS).
In the library only some 15% were active in any assay of this set; here they are far more common.
Sm TGR block: S. mansoni TGR enzyme inhibition. Q962Y6. purified TGR, DTNB reduction, TNB absorbance 405 nm. Potency, µM (titrated, usually from 114 µM), for the others: at the highest dose activity change, negative = inhibition, actives largely listed as inhibitors. 3% of 360,000 active; further: potency means the concentration at half of the fitted maximal effect; on the % scale 0 is the no-effect control and ±100 the full control effect; nearly all actives have a fitted effect of over 60% in size
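First, TGR (20 nM dispensed) and NADPH were mixed with compound. Second, a 15 min room-temperature incubation followed. Third, further NADPH and then DTNB were added to start the reaction. Finally, TNB absorbance was monitored kinetically.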
Pf growth 96h: P. falciparum growth inhibition at 96 hour, primary screen for plastid delayed-death inhibitors; Potency, µM (titrated, usually from 28.7 µM), inactives show at the top dose activity change, negative = inhibition, most hits filed as inhibitors; 6.9% of 320,000 active; P. falciparum luciferase reporter growth, 96 h; further: potency means the concentration at half of the fitted maximal effect; on the % scale 0 is the no-effect control and ±100 the full control effect
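P. falciparum expressing integrated firefly luciferase, in erythrocytes at 2% hematocrit, 0.05% parasitemia, incubated with compounds 96 h at 37 C, 5% CO2. Growth inhibition read as loss of luminescence; two-generation exposure targets delayed-death apicoplast inhibitors.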
HCMV inh: inhibitors of human cytomegalovirus. 4.5% of 410,000 active. AID 1259415. HFF cells, HCMV-luciferase reporter, 72 h; stronger effect = lower value. activity change, negative = inhibition, % at 57.5 µM; in the data active means activity change below about -60%; inconclusive means no clear call, values can overlap the other calls; inactive means above about -39%; further: on the % scale 0 is the no-effect control and ±100 the full control effect
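HFF cells seeded 16 h at 37C, treated with compounds, infected with luciferase-reporter HCMV at MOI 1 PFU/cell; luciferase read at 72 h post infection, normalized to buffer-only and Salinomycin controls.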
SARS PLpro yeast: SARS-CoV PLP inhibition in yeast; AID 485353; Potency, µM (highest dose often 32.9 µM), inactives show top-dose activity, positive = growth rescue, hits mostly activators; S. cerevisiae expressing SARS-CoV PLpro, growth rescue; 0.19% of 330,000 active; calls by dose curve; further: potency means the concentration at half of the fitted maximal effect; 0% is about no effect; nearly all actives have a fitted effect of over 55% in size
HCV inhibitor: HCV inhibition | Huh7.5.1 HCVcc-Cre infection, luciferase reporter, 44 h | Potency, µM (doses to about 41.8 µM), for the others: at the highest dose activity change, negative = inhibition, most hits filed as inhibitors | 3.4% of 340,000 active | AID 651820; further: potency means the concentration at half of the fitted maximal effect; on the % scale 0 is the no-effect control and ±100 the full control effect
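Cells seeded at 1,000/well and cultured 4 h, then compounds added followed by HCVcc-Cre virus (~0.5 moi). After 44 h further culture, luciferase substrate was added, plates held 15 min at room temperature, and luminescence read for 15 sec.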
Pf growth 48h: inhibits P. falciparum growth in the first generation, 48 h | P. falciparum luciferase growth in erythrocytes, 48 h | Potency, µM (doses to about 28.7 µM), for inactives: at the highest dose activity change, negative = inhibition, actives largely listed as inhibitors | 5.9% of 310,000 active; further: potency means the concentration at half of the fitted maximal effect; on the % scale 0 is the no-effect control and ±100 the full control effect
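Compounds are pin-transferred into medium, infected erythrocytes (2% hematocrit, 0.1% parasitemia final) are added, and plates sit one parasite generation at 37 C in 5% CO2. Detection reagent is then added and luminescence measured.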
HCV confirm: HCV inhibition, cherry-pick confirmation; shares compounds with HCV inhibitor; HCVcc-Cre infectious virus cell assay, luciferase, inhibition; Potency, µM (titrated, usually from 41.8 µM), for the others: at the highest dose activity, negative = inhibition, most hits filed as inhibitors; 78% of 640 active; AID 720575; further: potency means the concentration at half of the fitted maximal effect; nearly all actives have a fitted effect of over 80% in size
HCV cytotox: host cell cytotoxicity counter-screen for HCV inhibitors; shares compounds with HCV inhibitor; HCV host cell line cytotoxicity counterscreen; Potency, µM (series often up to 41.8 µM), inactives show at the top dose activity change, negative = cytotoxicity, most hits filed as inhibitors; 22% of 640 active; AID 720576;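 further: potency means the concentration at half of the fitted maximal effect; 44 h compound exposure; on the % scale 0 is the no-effect control and ±100 the full control effect; nearly all actives have a fitted effect of over 55% in size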
* marks the source's active call; other numbers are inactive results; ? = inconclusive; . = no result shown; [ ] = remark or other dose. Unless noted, the call rests on the fitted dose curve; in most records, active means well fitted curve in the direction sought with a large enough effect; inconclusive means small, poorly fitted or top-dose-only effect, or another doubt; inactive means no such curve, though single readings can be large; an effect the other way counts as inactive or inconclusive.

SMILES | Sm TGR block | Pf growth 96h | HCMV inh | SARS PLpro yeast | HCV inhibitor | Pf growth 48h | HCV confirm | HCV cytotox
Cc1nc2c(-c3ccc(Cl)cc3)cnn2c(N)c1-c1ccc(F)cc1 | 1% | 232% | ? | 0% | -3% | 6% | . | .
COc1ccc2c(c1OC)C(=O)N1C2SC[C@H]1C(=O)NC1CC1 (some centres not stated) | -8% | 31% | 50 | 3% | 1µM* | 8% | -10% | 5%
CC(=NNC(=S)N1CCN(C2CCCCCC2)CC1)c1ccccn1 | . | . | -96* | . | 0.89µM* | . | 0.11µM* | ?
COc1ccc(S(=O)(=O)N(CCc2ccccc2)CC(=O)Nc2ccc(C)c(C)c2)cc1OC | 3% | . | -16 | . | . | . | . | .
O=C(NC(Nc1nc2ccc([N+](=O)[O-])cc2s1)(C(F)(F)F)C(F)(F)F)c1cccnc1 | -14% | ? | -102* | -24% | 4.5µM* | 7.4µM* | 2.5µM* | 7µM*
Cn1c(-c2cccc(C(F)(F)F)c2)cc2cnc(Nc3ccc4c(c3)OCCO4)cc21 | . | . | 18 | . | . | . | . | .
O=C(CNc1cccc(S(=O)(=O)N2CCOCC2)c1)Nc1ccccc1F | -5% | -29% | 18 | 0% | 0% | 0% | . | .
O=C(Nc1cccc(Cl)c1Cl)c1cc2nc(-c3ccc4c(c3)OCO4)cc(C(F)(F)F)n2n1 | -2% | . | -4 | . | . | . | . | .
O=C(c1ccc(Br)s1)N(Cc1cccnc1)c1nc2ccc(F)cc2s1 | -5% | . | 14 | . | . | . | . | .
CCCN1CCN(CCCNC(=O)c2ccc3c(=O)n(CCc4ccccc4)c(=O)[nH]c3c2)CC1 | 5% | ? | -7 | -1% | ? | ? | . | .
Cc1cc(NC(=O)c2ccc3c(c2)N(Cc2cccc(Cl)c2)C(=O)c2ccccc2S3(=O)=O)ccc1Br | 2% | . | -8 | . | . | . | . | .
Cc1cc(=O)n2c3ccccc3n(CC(O)CN3CCCC3)c2c1C#N (configuration not stated) | -1% | ? | ? | 3% | 2µM* | ? | 13µM* | -22%
N=c1c(S(=O)(=O)c2ccc(Br)cc2)cc2c(=O)n3ccccc3nc2n1C1CCCCC1 | 1% | 3.7µM* | 9 | 1% | ? | 8.3µM* | 14µM* | 16%
Cc1onc(-c2ccccc2)c1-c1nnc(-c2ccccc2C(F)(F)F)o1 | -5% | 38% | -18 | -2% | ? | 37% | 25µM* | -31%
O=c1n(Cc2ccc(F)cc2Cl)c2ccccc2c2nc(-c3ccccc3)nn12 | -4% | . | -16 | . | . | . | . | .
CCOc1ccccc1NC(=O)NC1CCCc2ccccc21 (configuration not stated) | 2% | -3% | 32 | 0% | ? | -10% | 7.9µM* | 31%
Cc1nnsc1C(=O)NC1CCCc2c1cnn2-c1ccc(C(C)(C)C)cc1 (configuration not stated) | 2% | ? | -76* | -6% | 1.6µM* | ? | 3.1µM* | 5.6µM*
CCCC(=O)Nc1cccc(NC(=O)c2cccc([N+](=O)[O-])c2C)c1 | -20% | 19% | -16 | 6% | 7.9µM* | -8% | 13µM* | -16%
COc1ccc(-c2csc(NC(=O)C3CSC4(C)CCC(=O)N34)n2)c(OC)c1 (configuration not stated) | -1% | ? | -25 | 1% | 8.9µM* | -27% | 28µM* | -15%
COc1ccc(CN2CCC2(C)C(=O)NCCc2c[nH]c3ccccc23)c2ccccc12 (configuration not stated) | . | . | 36 | . | . | . | . | .
CCC1CCCCN1c1cc(C)nc2cc(-c3cccc(C)c3)nn12 (configuration not stated) | 14% | . | -33 | -29% | ? | ? | . | .
COc1ccc(CCNC(=O)c2cc3c(=O)n4ccccc4nc3n(C3CCCCC3)c2=N)cc1 | -6% | 4.1µM* | -7 | 1% | 7.9µM* | ? | 14µM* | -10%
CNS(=O)(=O)c1ccc(OC)c(-c2nnc3c4ccccc4c(C)nn23)c1 | 9% | ? | 203 | -3% | 12% | ? | . | .
CN1C(=O)CC(N2CCN(c3ccc(Cl)c(Cl)c3)CC2)C1=O (configuration not stated) | -8% | . | -28 | -2% | -4% | 22% | . | .
Cc1cc(N2CCN(Cc3nc(-c4ccc(Cl)cc4)oc3C)CC2)cc(C)n1 | -19% | ? | ? | 1% | 2.2µM* | ? | 10µM* | ?
SMILES | Sm TGR block | Pf growth 96h | HCMV inh | SARS PLpro yeast | HCV inhibitor | Pf growth 48h | HCV confirm | HCV cytotox
COc1ccc(S(=O)(=O)NCc2ccc(C(=O)NCCCN3CC(C)CC(C)C3)cc2)cc1 (configuration not stated) | ? | ? | -33 | -7% | 0% | -12% | . | .
CCN(CC(=O)Nc1ccc([N+](=O)[O-])cc1OC)c1ccccc1 | -14% | 9.3µM* | 10 | -13% | 3.2µM* | ? | 14µM* | -15%
COc1ccc(Cn2c(SC)nc3ccccc32)cc1[N+](=O)[O-] | -3% | ? | 140 | 2% | 7% | -15% | . | .
O=C(NC1c2ccccc2-c2ccccc21)c1ccco1 | 2% | ? | -17 | -17% | ? | ? | 7.9µM* | -93%
COCC(=O)Nc1cc(C(=O)NCCc2ccccc2)ccc1Cl | 38% | 219% | -15 | -20% | 18% | 227% | . | .
CN1CCN(/N=C/c2ccc(-c3ccc([N+](=O)[O-])cc3Cl)o2)CC1 | . | 3% | ? | -2% | 8.9µM* | ? | ? | 13%
c1ccc(Nc2nc(NCc3ccco3)c3ccccc3n2)cc1 | -1% | ? | -66* | -1% | 4µM* | ? | 14µM* | 25µM*
O=C(CN1C2=NCCN2c2ccccc21)C12CC3CC(CC(C3)C1)C2 | 4% | -14% | ? | -6% | ? | ? | 28µM* | 11%
COC(=O)c1ccc(NC(=O)c2sc3nc(-c4ccccc4)cn3c2C)cc1 | 15% | 20% | -37 | 4% | ? | ? | . | .
Cc1ccc(OCCCCNC2CCCC(C)C2C)c(C)c1 (configuration not stated) | 11% | ? | 2 | 0% | 7.9µM* | ? | 25µM* | ?
COc1ccc(CCNC(=O)c2cc3c(=O)n4ccccc4nc3n(CCCN3CCOCC3)c2=N)cc1 | -9% | ? | ? | -3% | 8.9µM* | ? | 16µM* | 14%
